# PubChem BioAssay (Tox21)
# Results filed as inconclusive are left out. Where a call stands in place of a potency, no number is given. The source made the active and inactive calls. Calls come from the whole dose curve; as a rule, active = well fitted inhibition curve with a large enough effect in the repeat runs; inconclusive = weak or mixed curves; inactive = no such curve, though single readings can be large or run the other way.
# Molecular target: Cytochrome P450 2C19 (Homo sapiens) (UniProt P33261)
# Assay: Cytochrome P450 Family 2 Subfamily C Member 19 (CYP2C19) small molecule antagonists: luciferase reporter qHTS assay (AID 1671197); note: nearly all actives have a fitted effect of over 65% in size
# Conditions: P450-Glo CYP2C19 enzyme, luciferin luminescence, 1 h; series mostly up to 115 µM
# Outline: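 Relative luminescence units recorded 20 min after the detection reagent stopped a 1 h, 37C CYP2C19 reaction on proluciferin substrate, which was started by NADPH regeneration following 10 min room-temperature compound preincubation; ketoconazole positive control.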
# Potency is the fitted concentration of half-maximal effect.
# Cytochrome P450 2C19 (Homo sapiens), sequence (P33261 whole entry, looked up): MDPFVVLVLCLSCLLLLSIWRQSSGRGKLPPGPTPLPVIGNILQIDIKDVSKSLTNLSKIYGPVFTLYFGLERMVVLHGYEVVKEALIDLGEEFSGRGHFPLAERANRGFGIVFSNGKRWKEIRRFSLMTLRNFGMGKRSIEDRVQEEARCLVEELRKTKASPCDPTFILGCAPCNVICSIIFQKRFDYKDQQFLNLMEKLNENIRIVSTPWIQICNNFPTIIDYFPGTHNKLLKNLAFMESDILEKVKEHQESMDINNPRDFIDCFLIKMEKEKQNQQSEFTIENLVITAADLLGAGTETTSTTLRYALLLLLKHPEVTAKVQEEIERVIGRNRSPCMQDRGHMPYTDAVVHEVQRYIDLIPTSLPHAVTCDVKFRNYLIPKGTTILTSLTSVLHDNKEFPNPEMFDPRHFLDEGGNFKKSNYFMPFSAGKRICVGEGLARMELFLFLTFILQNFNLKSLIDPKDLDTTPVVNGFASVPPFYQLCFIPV
row,Compound,Potency
1,COc1cc(CNC(=O)CCCC/C=C/C(C)C)ccc1O,9.77 µM (active)
2,O=C(O)c1ccccc1-n1cc(C(=O)O)c(=O)c2cc(Nc3c(F)cc(F)cc3Cl)c(Cl)cc21,inactive
3,O=C(Nc1ccccc1)c1cc([N+](=O)[O-])ccc1Cl,22.4 µM (active)
4,C[C@H]1C[C@H]2[C@@H]3CCC4=CC(=O)C=C[C@]4(C)[C@@]3(F)[C@@H](O)C[C@]2(C)[C@@]1(O)C(=O)COP(=O)(O)O,inactive
5,CC(C)CCCCCOC(=O)CS,inactive
6,O=c1[nH][nH]c2ccccc12,81.2 µM (active)
7,C=C(C)C(=O)OCCCCCCCCCCOC(=O)C(=C)C,inactive
8,Cc1ccc(S(=O)(=O)NC(=O)NC2CCCC2)cc1,inactive
9,O=C(N[C@@H](Cc1ccccc1)[C@@H](O)C(=O)N1C[C@@H](O)[C@@H](O)C1)c1cc2cc(Cl)ccc2[nH]1,39.9 µM (active)
10,CCCCCCCCOCCCN,2 µM (active)
11,CCCN(C1CCN(C(=O)C2CCNCC2)CC1)[C@@H]1CCc2ccc(OC)cc2C1,inactive
12,CCCc1ccc(OC)cc1,63.7 µM (active)
13,CCOc1cc(OCC)c(C(C)=O)cc1OCC,69.8 µM (active)
14,O=C(O)c1cc(C(=O)O)c(C(=O)O)cc1C(=O)O,inactive
15,Cc1cc(C)c(C)c(O)c1,inactive
16,FC(F)(Cl)C(F)(Cl)Cl,inactive

row,Compound,Potency
1,CCc1ccc2c(c1)C(=O)c1ccccc1C2=O,11.2 µM (active)
2,C=CCCC,inactive
3,CCC(C)C1N=C(C)C(C)S1 (configuration not stated),39.9 µM (active)
4,CCCCCCC/C=C/C=O,79.6 µM (active)
5,Clc1ccccc1-c1nc(-c2ccncc2)no1,0.977 µM (active)
6,CC(C)CC(C)(C)C,20.8 µM (active)
7,COc1ccc(/C=C/c2cc(OC)cc(=O)o2)cc1,4.09 µM (active)
8,C(/C=C/C=C/Nc1ccccc1)=Nc1ccccc1,inactive
9,O=C(Nc1ccc2c(c1)Cc1ccccc1-2)C(F)(F)F,17.8 µM (active)
10,CC[C@H](NC(C)C)[C@H](O)c1ccc(O)c2[nH]c(=O)ccc12,inactive
11,C1=COCCC1,inactive
12,COc1ccc(C(=O)c2ccc(C)cc2)c(O)c1,5.08 µM (active)
13,CC(=O)S[C@H](C(=O)N[C@H]1Cc2ccccc2[C@H]2CCC[C@@H](C(=O)O)N2C1=O)C(C)C,inactive
14,CCCCCCOC(=O)c1ccccc1,inactive
15,O=S(=O)(O)c1cc(Cl)c(Cl)cc1Cl,inactive
16,O=C1c2ccccc2C(=O)c2c1ccc(O)c2O,inactive
